According to PubChem BioAssay (Tox21):
Activity calls are given as the source filed them. Calls come from the whole dose curve; as a rule, active = well fitted inhibition curve with a large enough effect in the repeat runs (not every such curve was filed as active); inconclusive = weak or mixed curves; inactive = flat fitted curve, though single readings scatter.

target: Thyrotropin-releasing hormone receptor (Homo sapiens) (UniProt P34981); test: qHTS assay to identify small molecule antagonists of the thyrotropin-releasing hormone receptor (TRHR) signaling pathway (AID 1346877); settings: TRHR-HEK293, TRH-induced calcium fluorescence, antagonist mode; series mostly up to 51.3 µM; activity, negative = inhibition: at the top concentration
Description: National Center for Advancing Translational Sciences [NCATS]
NIH Chemical Genomics Center [NCGC]
U.S. Environmental Protection Agency [EPA]
National Institutes of Environmental Health Sciences [NIEHS]
National Toxicology Program [NTP]
U.S. Food and Drug Administration [FDA]
Thyrotropin-releasing hormone (TRH) receptor (TRHR) is a G-protein-coupled receptor which binds the tripeptide thyrotropin releasing hormone. TRHR is found in the brain and, when bound by TRH, acts (through phospholipase C) to increase intracellular inositol trisphosphate. It plays a crucial role in the anterior pituitary where it controls the synthesis and secretion of thyroid stimulating hormone and prolactin. The TRHR-Hek293 assay is a cell-based assay, and it has the potential to screen G protein-coupled receptors. A compound/drug can either activate (agonist) or suppress (antagonist) GPCRs that can be monitored by levels of intracellular calcium. In this assay, the Tox21 10K compound library was screened to identify potential TRHR antagonists.
Tox21 Assay Protocol Summary:
The TRHR-Hek293 cells were dispensed at 1500cells/4uL/well in 1536-well black-clear bottom plates using a Multidrop dispenser. After the assay plates were incubated at a 37 C/5% CO2 incubator for 18 hours, 4 uL of Dye-Loading Solution was added to each well. The plates were incubated at 37 C for 2 hours. For agonist mode, 23 nL of compounds dissolved in DMSO, positive controls or DMSO only was transferred to the assay plate by a pin tool. The fluorescence intensity in the plates was measured using FDSS 7000EX kinetic plate reader for 3 min at 1 sec intervals. For antagonist mode, 23 nL of compounds dissolved in DMSO, positive controls or DMSO only was transferred to the assay plate by a pin tool. After 5 min incubation at room temperature, 1 uL of TRH was added on the top of the cell/compound mixtures to achieve a final agonist concentration of 1 nM. The fluorescence intensity in the plates was measured using FDSS 7000EX kinetic plate reader for 3 min at 1 sec intervals. Each test compound was measured at 15 concentrations and in triplicates.
% is set by controls: 0 for no effect and ±100 for the full control effect.

Thyrotropin-releasing hormone receptor (Homo sapiens), sequence (P34981 whole entry, looked up): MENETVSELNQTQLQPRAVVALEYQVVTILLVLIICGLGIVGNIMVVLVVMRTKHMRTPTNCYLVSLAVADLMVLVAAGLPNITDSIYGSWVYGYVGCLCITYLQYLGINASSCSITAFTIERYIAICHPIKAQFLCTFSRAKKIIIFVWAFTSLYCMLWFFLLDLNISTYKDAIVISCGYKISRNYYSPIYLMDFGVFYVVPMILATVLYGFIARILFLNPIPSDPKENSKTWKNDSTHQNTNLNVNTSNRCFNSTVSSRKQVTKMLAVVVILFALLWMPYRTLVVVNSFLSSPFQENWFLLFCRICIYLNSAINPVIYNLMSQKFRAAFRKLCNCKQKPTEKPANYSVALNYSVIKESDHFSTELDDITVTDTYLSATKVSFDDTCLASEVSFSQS

SMILES | activity, negative = inhibition
CC(=O)Nc1cccc(N)c1 | 5.53% (inactive)
CC(C)(C(=O)O)c1ccc(C(O)CCCN2CCC(C(O)(c3ccccc3)c3ccccc3)CC2)cc1 (stereo not given) | 0.34% [at 23.6 µM] (inactive)
O=P(c1ccccc1)(c1ccccc1)c1ccccc1 | -0.888% (inactive)
C1CCN(CN2CCCCC2)CC1 | 8.49% (inactive)
CC(=O)Nc1ccccc1O | 1.11% (inactive)
CC/C=C\CCO | -0.892% (inactive)
Cc1ccc2ccccc2c1[N+](=O)[O-] | -1.03% (inactive)
C=CC(O)CCCCC (stereo not given) | 5.39% (inactive)
CCCCOc1ccc(N)cc1 | -3.86% (inactive)
CC(=O)OCC(=O)[C@@]1(O)CC[C@H]2[C@@H]3CCC4=CC(=O)C=C[C@]4(C)[C@@]3(F)[C@@H](O)C[C@@]21C | 2.96% [at 23.6 µM] (inactive)
CC(=O)c1ccc(Cl)c(Cl)c1Cl | 4.27% (inactive)
COc1ccc(C(=O)c2ccc(C)cc2)c(O)c1 | -10.7% (inactive)
O=C(O)c1ccc(O)c(O)c1 | -3.99% (inactive)
Clc1cccc(C(c2ccc3nc[nH]c3c2)n2ccnc2)c1 (stereo not given) | -1.24% [at 23.6 µM] (inactive)
O=C(N[C@@H](Cc1ccccc1)[C@@H](O)C(=O)N1C[C@@H](O)[C@@H](O)C1)c1cc2cc(Cl)ccc2[nH]1 | 5.4% (inactive)
CC1(C)CC(=O)CC(C)(C)N1 | -1.07% (inactive)
Cc1ccc(Cl)c(OCC(O)CNC(C)(C)C)c1 (stereo not given) | -1.03% [at 23.6 µM] (inactive)
CCCCCO | -0.882% (inactive)
O=C(Nc1ccc2c(c1)Cc1ccccc1-2)C(F)(F)F | 2.14% (inactive)
C[C@H](CN1CCCC1)C(=O)c1ccc(C(F)(F)F)cc1 | 1.69% [at 23.6 µM] (inactive)

SMILES | activity, negative = inhibition
C[C@H](N)C(=O)N[C@@H](C)C(=O)NC1[C@H]2CN(c3nc4c(cc3F)c(=O)c(C(=O)O)cn4-c3ccc(F)cc3F)C[C@@H]12 (stereo not given in full) | -0.864% [at 23.6 µM] (inactive)
CO[C@@H]1COCC[C@@H]1N[C@@H]1CC[C@@](C(=O)N2CCc3ncc(C(F)(F)F)cc3C2)(C(C)C)C1 | 0.876% (inactive)
C=CC(=O)OCCCCCCCCCC | 5.36% (inactive)
CC(C)Cc1nccs1 | 3.56% (inactive)
C=CC(C)(O)CC/C=C(/C)CCC=C(C)C (stereo not given) | 1.05% (inactive)
CCCCCCCCCC(C)C=O (stereo not given) | -4.62% (inactive)
NC(=O)c1ccccc1 | -0.107% (inactive)
Cc1c(Cl)cccc1Nc1ccccc1C(=O)O | -12.8% [at 23.6 µM] (inactive)
O=C(O)c1cc(C(=O)O)cc([N+](=O)[O-])c1 | 4.26% (inactive)
OCCCO | 1.68% (inactive)
COc1cccc([C@H](O)C2CCN(CCc3ccc(F)cc3)CC2)c1OC | 4.56% (inactive)
C=C[Si]1(C)O[Si](C)(C=C)O[Si](C)(C=C)O[Si](C)(C=C)O1 (stereo not given) | 1.28% (inactive)
CCCCCCCCNC | 4.44% (inactive)
CC(C)(C)NCC(O)COc1ccc(NC(=O)NC2CCCCC2)cc1 (stereo not given) | -2.39% [at 23.6 µM] (inactive)
Nc1ccccc1Nc1ccccc1 | 0.672% (inactive)
C=C(C)C(=O)OCCCCCCCCCCOC(=O)C(=C)C | -1.93% (inactive)
CCCOC(C)=O | 3.66% (inactive)
CCCCCCCCCCCCCCCCCCCl | 0.326% [at 4.65 µM] (inactive)
Nc1ncnc2c1ncn2[C@@H]1O[C@H](CO)[C@@H](O)[C@H]1O | 4.56% [at 23.6 µM] (inactive)
O=C(NC1CCN(CCc2c[nH]c3ccccc23)CC1)c1ccccc1 | -0.114% [at 23.6 µM] (inactive)
